# Source: publication PMC13494018
# Values without a mark were called inactive. How the calls were made is not given here.
# B1: d4r4_design_ppi_486_dldesign_0_cycle0_af2pred (protein)
# chain: MEETIERAKEAAREALEAAREAAKKNAADPEKVKKLAELAQKAQEARAEALAKPEKAEEALKRIEEYLKEAKEILE
# B2: d4r5_design_ppi_25_dldesign_0_cycle0_af2pred (protein)
# chain: EKEEALKKAANIIQKMREEGTAGINEAKVSGSKEIAKEAIKKAEELAKKALEEASKATPEDYEKAKEKVKRILERLKKEAEKVIKE
# B3: d4r5_design_ppi_34_dldesign_0_cycle1_af2pred (protein)
# chain: EEEKLKAAEAAARNLKLAIEAAKTEGKEYGILYMESAVQAGEIVGLGEKVKETKEALEKNPEEGIKLAEELKKEFEAIV
# B4: d4r4_design_ppi_439_dldesign_0_cycle1_af2pred (protein)
# chain: AEEEERERRVREAAEWLVEAPVRLANEAALRAGELAGDSDLALEIQALNNYNREEGARAALASPAREVVAEATEEVRRRREAERAAA
# B5: d4r4_design_ppi_471_dldesign_0_cycle0_af2pred (protein)
# chain: EEAEKVAKEAREVGKEAAEAGLKKTAAEAFAAANRVRAALAFKKANPEKGQPILEEEVKEAKEVIEKAKKEIAAKKAAA
# B6: d4r4_design_ppi_229_dldesign_0_cycle1_af2pred (protein)
# chain: EKEEKKKEAKELAEEAKKLAEELAKAAEEDLEKAKELYKKAKEAAGKAIKLAKEAGDKETAKEASENNFKAHENYAEGKFK
# B7: d4r4_design_ppi_344_dldesign_0_cycle1_af2pred (protein)
# chain: DPLTLAQEGLTEARYNAKDPEKALAILTATVAAGTAALAALAADPATAPLAAAGLATLARYGAKVGAEILANAKEKEA
# B8: d4r4_design_ppi_265_dldesign_0_cycle1_af2pred (protein)
# chain: SKEEEEAKKTKEEAEKRLKKALEEAKKLGEAEVDAVKQIVEAGKKAAAAAETPKEAAEALAKAAKTAESIIKTAKEAKKR
# B9: d4r4_design_ppi_253_dldesign_0_cycle1_af2pred (protein)
# chain: MEEKKEEARRIVREAREEARKAAAESPEAALKAAEKVKERRKELEEKVDFKTAESASARFEQIIEALKIAAKKLAA
# B10: d4r4_design_ppi_471_dldesign_0_cycle1_af2pred (protein)
# chain: EEAKKVAEEAKKVGKEAAKAGLEKLAAEAFEASYKVKAAYDFYKKNPEKGKEILEEEVKEAKKVIEKAKKEIKKAKAKA
# B11: d4r4_design_ppi_356_dldesign_0_cycle1_af2pred (protein)
# chain: DLEEKAKEGLKKMEEEGKKNPELGKKVKELLEKGKEDGLKGVVEAAKLLTKEAGEEIKPYAAAIVHYERLKK
# B12: d4r5_design_ppi_34_dldesign_0_cycle0_af2pred (protein)
# chain: EEEKKEAAKKAAELIERAIEAAKTEGKEYGIIYMEAAVEAAKKVGLGEKAKEALKALEKDEEEGIKLAKELREEFEKLI
# B13: d4r5_design_ppi_7_dldesign_0_cycle1_af2pred (protein)
# chain: EESKELRIKAISLLSSAAFYAKTLGPEGKYFEKAAELALTDLEKAIEEAKKALKAAEKLDKELAKRVEKAIEYLKKALE
# B14: d4r4_design_ppi_490_dldesign_0_cycle0_af2pred (protein)
# chain: AKTEEEAKKAATEASEAVADLRGYEQEAKIKGNEEAAKVAKEAIKEAAKLAKEAAASKDPKEALKLAKEALKVAKKAIEEVKKLLE
# B15: d4r4_design_ppi_490_dldesign_0_cycle1_af2pred (protein)
# chain: AEVEKEAKKAATEAREAVAELRGLAQEAKLKGVEEAKKVAEEAIKEASALLKEAAKEKDPEKALKLAKEAYKVAKEAIKKAKKLLE
# B16: d4r5_design_ppi_25_dldesign_0_cycle1_af2pred (protein)
# chain: EEKEAVKKAAKIIQEMREKGLELIHEAKIKGSKEIAEEGIKKAEELGKKALEAAEKASPEERKKVEEKVEKTLKRIKEEAEKVIKE
# B17: d4r4_design_ppi_411_dldesign_0_cycle1_af2pred (protein)
# chain: SAAEVAALEKAARAAIAAALAAAKAALADPSTLAEQKKAAEAALAAAREAAAAARWKDYEVGEALRKELAAAEKEVKATIAEAQKKKE
# B18: d4r5_design_ppi_20_dldesign_0_cycle1_af2pred (protein)
# chain: MNLEELKKKVKEYTKELGKKAGVSEEEIKELAELAAEAASLSSDTTKEVLEDYAKESSEKVAKVAKETAEYAIEIKKKAR
# B19: d4r4_design_ppi_251_dldesign_0_cycle1_af2pred (protein)
# chain: DSDEKAKELLEEAEKYLEEGEKLMEEGKYEEAVLLYRRAQVAALSAELSATTEELKEKAKELLKKAEEKLKEAEEALKKAEEEKK
# B20: d4r4_design_ppi_491_dldesign_0_cycle1_af2pred (protein)
# chain: SANKELADAIKEAAKEAQAAANAAKEAYADDPAKAKEFADKMEKKIDEAHNSDLETAKKIAEEAKKEKEKAKAALKKAKA
# B21: d4r4_design_ppi_349_dldesign_0_cycle0_af2pred (protein)
# chain: SEKEKLLEKYKETLEELRKVRKELAKEKKNLDKETFTKIANELQDARNESAYYKQQGDYKKALEAAEKALEIAKEGLKKAKEAA
# B22: d4r4_design_ppi_373_dldesign_0_cycle1_af2pred (protein)
# chain: SEKEARIKEAVALMDKAAEEAAEKAKTTELANKAFRAATTAAKAAASGEDWPKGEAAVKELKKADPEAGKIIEEAAKQAAEIIA
# B23: d4r4_design_ppi_481_dldesign_0_cycle1_af2pred (protein)
# chain: MADEASAEIRLENAKDAAKIWIKKVEKIDPELAKEYAAKMKEAAKKPDKEGAKKAREIAKEVKKKAEELEKKAKEKEEEKKKEEEEK
# B24: d4r4_design_ppi_303_dldesign_0_cycle0_af2pred (protein)
# chain: MAERAAIMEEARENAIKAYEYAVKLKKIDPELGKEYMKKIDKLMKEAVEAAKDAEKAKKKAEEIKKLAEEIEKIAKEK
# B25: d4r4_design_ppi_373_dldesign_0_cycle0_af2pred (protein)
# chain: AARAAAQKEAVALMAEAAEKAAEKAKKTSVAAEAFRAATKAAQAAASGEKWPEGEAAVEKLKKLDPEAGKIIAEAAAKAKAIMA
# B26: d4r4_design_ppi_269_dldesign_0_cycle1_af2pred (protein)
# chain: DVEEAREKNLEIAKKAIEEARKVAKEAEKKPEYREKAKELRKEAEELEKLAEEGKKDPLMATLAGVQGRRLLEEARKLRKELEEE
# B27: d4r4_design_ppi_349_dldesign_0_cycle1_af2pred (protein)
# chain: SEAAKYKAQYEATKKQLKETSAKLKEEKKNLSAETYKEYANKLQEARQKSTYYKAKGDYKNALAAMQEALDIAQQALAEAQKAK
# B28: d4r4_design_ppi_257_dldesign_0_cycle1_af2pred (protein)
# chain: AEAKAAREAEFKALVEKAEAAADAAMAKATTIEEKKAILDLFNEAARHAKRGAANPETAAADLAAAKAKLAEIEAKAKA
# B29: d4r4_design_ppi_410_dldesign_0_cycle0_af2pred (protein)
# chain: AAAAAAAQKAEMDRTVAAAERQTAILEKRLKAAGLTALADKVKAALAALKAAAEAGDYEAAKKAAAALAKAAAEAREAVAEKEVKA
# B30: d4r4_design_ppi_338_dldesign_0_cycle1_af2pred (protein)
# chain: SLNEEAKKEAEKLVEKAKKALKESPEAGEKAVKEMANKYHEYLELGVDKEVVERLRKEAKELKEEVKRKKKELEEEKLA
# B31: d4r4_design_ppi_486_dldesign_0_cycle1_af2pred (protein)
# chain: MEEVVKKAEEAAKKAVEAAREAAKKNAADPEKVKYLAELAQEALEARAVALAKPELAEEELKKIEEKRKKAEEILA
# B32: d4r4_design_ppi_253_dldesign_0_cycle0_af2pred (protein)
# chain: MEELREEARRRMREARERAGEAAATSPEAAREAAEEVRRIAEELRKRVDWQTGARAEAQAEQIVEALERAAKAMEA
# B33: d4r4_design_ppi_240_dldesign_0_cycle0_af2pred (protein)
# chain: MKEKQEKARAEARAEHVKEAIEKYYKEAAKGDKKEALKKTAEFAKEAAKKAKYPLTKEIALALAEEYAKKAA
# B34: d4r4_design_ppi_394_dldesign_0_cycle1_af2pred (protein)
# chain: MEIQKENDAEAGLERAKHAKEVAKKALENKPKLSLEEVAEILKKAAERAEKAAKTEEGKKLAKELKEEAKKVEAELKKAQ
# B35: d4r4_design_ppi_269_dldesign_0_cycle0_af2pred (protein)
# chain: SVEEAKKKNLKIAEEAIKLAEEVAKELEKNEKYKEKAEEFKKKAKELKELKKKGEEDALDATLAGVYGKRLKKKAEEEKKKLEEE
# B36: d4r5_design_ppi_19_dldesign_0_cycle0_af2pred (protein)
# chain: MEEKLKEAAKKVQEAYQLAAENKEKREELRELAKKARESLKEAEKAYKEGKEEEAEKYLEKSFEYNKEAEELYKKTKKEKEEKEKK
# B37: d4r4_design_ppi_396_dldesign_0_cycle0_af2pred (protein)
# chain: AEAAAFAAAKAAAAKAFAEAYEAANALLASGKYKEEAEKGKKELKELAKKLKAAKTAEEAKKVAEEAKKLAEKLKKLLEEAE
# B38: d4r4_design_ppi_299_dldesign_0_cycle0_af2pred (protein)
# chain: KSELAKKAADETSKALSYIRAFAKYKPEKGKEIEDLLLDEEKMEEAAELAEKAAKEAETEEEKEIAKKAAEHIRKAKEYLEKLK
# Biological target: VTCN1, Q7Z7D3
# Sequence (Q7Z7D3 whole entry): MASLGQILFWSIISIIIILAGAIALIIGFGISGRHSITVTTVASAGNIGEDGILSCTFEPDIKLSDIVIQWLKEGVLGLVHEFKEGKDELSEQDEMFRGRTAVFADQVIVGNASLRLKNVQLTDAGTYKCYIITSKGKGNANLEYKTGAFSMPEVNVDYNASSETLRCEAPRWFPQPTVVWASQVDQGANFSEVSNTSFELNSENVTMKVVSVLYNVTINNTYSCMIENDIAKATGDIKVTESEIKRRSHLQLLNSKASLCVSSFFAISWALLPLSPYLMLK
row,Binder,binding in a display sort
1,B1,not found
2,B2,not found
3,B3,not found
4,B4,not found
5,B5,not found
6,B6,not found
7,B7,not found
8,B8,not found
9,B9,not found
10,B10,not found
11,B11,not found
12,B12,not found
13,B13,not found
14,B14,not found
15,B15,not found
16,B16,not found
17,B17,not found
18,B18,not found
19,B19,not found

row,Binder,binding in a display sort
1,B20,not found
2,B21,not found
3,B22,not found
4,B23,not found
5,B24,not found
6,B25,not found
7,B26,not found
8,B27,not found
9,B28,not found
10,B29,not found
11,B30,not found
12,B31,not found
13,B32,not found
14,B33,not found
15,B34,not found
16,B35,not found
17,B36,not found
18,B37,not found
19,B38,not found
